Source: PubChem BioAssay (Broad Institute)
BL2 CD40 inh: inhibitors of CD40-induced NF-kB signaling, primary screen, BL2 cells, luciferase reporter, single point; CD40L-induced, 4 h; inhibition, % at 10 µM; 83,000 tested, 0.94% active; AID 1053188, 2014;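 active = mean inhibition of at least 50% with a set share of replicates also reaching that level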
A number is an active result; ! = not active in a repeat; [ ] = remark or other dose. The entries come from a sample that favours hits as a whole.

How did CC(OC(=O)c1ccccn1)C(=O)Nc1ccc2c(c1)OCCO2 (stereo unspecified) do in these assays?
BL2 CD40 inh: inactive

How did O=C(Nc1ccc(F)cc1)c1nn(-c2ccccc2)c(=O)cc1Cl do in these assays?
BL2 CD40 inh: 84.9

Results for CCn1c(CNC(=O)C(C)(C)C)nc2ccccc21 ?
BL2 CD40 inh: inactive

What do the screens show for `Cc1[nH]c2ccccc2c1CC#N`?
BL2 CD40 inh: inactive

How did CC1CC(C)C(=NNC(N)=O)C(C(O)CC2CCC(=O)NC2=O)C1 (stereo unspecified) do in these assays?
BL2 CD40 inh: 56

How did Cc1cccc2sc(N(CCN3CCOCC3)C(=O)CCS(=O)(=O)c3ccccc3)nc12 do in these assays?
BL2 CD40 inh: inactive

What do the screens show for `COc1cccc(S(=O)(=O)N(C)C[C@H]2OCc3ccccc3-c3c(n(C)c4ccccc34)C(=O)N([C@@H](C)CO)C[C@@H]2C)c1`?
BL2 CD40 inh: 59[25 µM]

What do the screens show for `O=C1C[C@@H](c2ccccc2)C(=O)N[C@@H](c2ccccc2)C/C=C\C[C@@H](c2ccccc2)N1`?
BL2 CD40 inh: inactive

Results for O=[N+]([O-])c1ccc2ncnc(Nc3ccc4c(c3)OCCO4)c2c1 ?
BL2 CD40 inh: 36

How did Cc1nc(C)c(NC(=O)N2CCc3ccccc32)cc1NC(=O)N1CCc2ccccc21 do in these assays?
BL2 CD40 inh: inactive

What do the screens show for `CO[C@@H]1CN(C)C(=O)c2cc(NC(=O)C3CCOCC3)ccc2OC[C@@H](C)N(CC2CC2)C[C@@H]1C`?
BL2 CD40 inh: inactive

How did CC(=O)N(C)C[C@H]1Oc2c(NC(=O)NC(C)C)cccc2C(=O)N(C)C[C@H]1C do in these assays?
BL2 CD40 inh: inactive

Results for CC(=O)N(C)C[C@H]1Oc2ccc(N(C)C)cc2CC(=O)N(C)C[C@H]1C ?
BL2 CD40 inh: inactive

How did COc1ccc2c3c(n(C)c2c1)[C@H](CO)N(C(=O)Nc1ccc(F)cc1)CC31CN(C(=O)Cc2ccncc2)C1 do in these assays?
BL2 CD40 inh: inactive

Results for COc1ccc(NC(=O)Nc2nc(C(N)CC(C)C)cs2)cc1 (stereo unspecified) ?
BL2 CD40 inh: inactive

How did CN1c2ccc(-c3ccccc3)cc2[C@@H]2[C@@H](CCN2C(=O)c2ccccn2)[C@H]1CO do in these assays?
BL2 CD40 inh: inactive

Results for N#Cc1cccc(-c2ccc(C3[C@@H]4CN(S(=O)(=O)c5ccc(F)cc5)C[C@H]3N4)cc2)c1 (stereo partly specified) ?
BL2 CD40 inh: inactive

Results for Cc1cc(C(=O)COc2ncnc3sccc23)c(C)n1C ?
BL2 CD40 inh: inactive

How did CN(C)C(=O)c1ccc(-c2ccc([C@@H]3[C@@H](CO)N(S(C)(=O)=O)[C@H]3C#N)cc2)cc1 do in these assays?
BL2 CD40 inh: inactive

What do the screens show for `O=C(c1cnccn1)N1CC(=O)N2[C@H](C1)[C@H](c1ccc(C#CC3CCCC3)cc1)[C@@H]2CO`?
BL2 CD40 inh: inactive

Results for CO[C@@H]1CN(C)C(=O)c2ccc(NC(=O)c3ccc(-c4ccccc4)cc3)cc2OC[C@@H](C)NC[C@H]1C ?
BL2 CD40 inh: inactive

Results for N#C/C(=C\c1ccc(O)c(O)c1)C(=O)NC1CCC(CC2CCC(NC(=O)/C(C#N)=C/c3ccc(O)c(O)c3)CC2)CC1 (stereo unspecified) ?
BL2 CD40 inh: inactive

Results for CN(C)CC(=O)N1[C@H](CO)[C@H](c2ccccc2-c2cccc(C(=O)N(C)C)c2)[C@@H]1C#N ?
BL2 CD40 inh: inactive

Results for CN(C)CC(=O)Nc1ccc2c(c1)[C@@H]1C[C@@H](CC(=O)N3CCCCC3)O[C@H](CO)[C@@H]1O2 ?
BL2 CD40 inh: inactive

What do the screens show for `C[C@H](NC(=O)[C@@H]1[C@@H](CO)[C@@H]2Cn3c(ccc(C4=CCCC4)c3=O)[C@H]1N2C(=O)C1CC1)c1ccccc1`?
BL2 CD40 inh: inactive

Results for Cc1ccc(C)c(N(CC(=O)N(C)C)S(C)(=O)=O)c1 ?
BL2 CD40 inh: inactive

Results for Cc1cccnc1Nc1ncnc(N)c1[N+](=O)[O-] ?
BL2 CD40 inh: inactive

How did CC1(C)CC(=O)C/C(=N/Nc2nc3ccccc3s2)C1 do in these assays?
BL2 CD40 inh: 49.7

Results for Cc1ccc(-c2ccc(C3[C@@H]4CN(S(=O)(=O)c5ccccc5)C[C@H]3N4)cc2)cc1 (stereo partly specified) ?
BL2 CD40 inh: inactive

What do the screens show for `O=C(Nc1ccc2c(c1)OCCO2)c1ccccn1`?
BL2 CD40 inh: 78

What do the screens show for `CO[C@@H]1CN(C)C(=O)c2cc(NC(=O)c3cc(C)on3)ccc2OC[C@@H](C)N(C(=O)C2CCC2)C[C@H]1C`?
BL2 CD40 inh: inactive

How did O=C(NC[C@H]1[C@H](c2ccccc2)[C@H](CO)N1Cc1ccccn1)C1CCC1 do in these assays?
BL2 CD40 inh: inactive

Results for O=C1C=C(NCCc2cc(Br)c(O)c(Br)c2)C(=O)c2ncccc21 ?
BL2 CD40 inh: inactive

What do the screens show for `N#C[C@@H]1[C@H](c2ccccc2-c2cccc(F)c2)[C@H](CO)N1C(=O)NC1CCCC1`?
BL2 CD40 inh: inactive

How did CC[C@@H]1C/C=C\CCNC(=O)CCC(=O)N1 do in these assays?
BL2 CD40 inh: inactive

How did O=C1C=C(c2c(O)ccc3ccccc23)c2ccccc2C1=O do in these assays?
BL2 CD40 inh: 73

How did Nc1c(C(=O)N2CCOCC2)sc2nc3c(cc12)CCC3 do in these assays?
BL2 CD40 inh: inactive

Results for Cc1cnc2c(N)cc(C)c(C)c2c1 ?
BL2 CD40 inh: 90

Results for O=C(Nc1cc(F)ccc1F)N1C[C@@H]2[C@H](c3ccccc31)[C@@H](CO)N2C(=O)c1ccccc1 ?
BL2 CD40 inh: inactive

How did N#C[C@H]1[C@H](c2ccccc2C2=CCCCC2)[C@@H](CO)N1S(=O)(=O)c1ccccc1 do in these assays?
BL2 CD40 inh: 60[25 µM]

Results for CC(=O)Nc1ccc2c(c1)CC(=O)N(C)C[C@H](C)[C@H](CN(C)C(=O)NC(C)C)O2 ?
BL2 CD40 inh: inactive

What do the screens show for `Cc1nnc(NC(=O)c2ccc(N3CCCC3=O)cc2)s1`?
BL2 CD40 inh: inactive

How did O=C(COc1ccc2c(c1)OCO2)Nc1nccs1 do in these assays?
BL2 CD40 inh: 46.6

Results for CC(C)(C)OC(=O)COc1cc(OCC(=O)OC(C)(C)C)c2c(=O)cc(-c3ccccc3)oc2c1 ?
BL2 CD40 inh: 57!

Results for COc1ccc(C#Cc2ccc([C@H]3[C@H]4CN(C(=O)c5ccncc5)CCCCN4[C@H]3CO)cc2)cc1 ?
BL2 CD40 inh: 53[25 µM]

What do the screens show for `Cc1cnc(C(=O)OC(C)C(=O)Nc2ccc(Cl)cn2)cn1` (stereo unspecified)?
BL2 CD40 inh: inactive

How did Cc1cc(Sc2nnc(/N=C/N(C)C)s2)c2ccccc2n1 do in these assays?
BL2 CD40 inh: 84

How did Cc1csc(NC(=O)c2ccc(N3CCCC3=O)cc2)n1 do in these assays?
BL2 CD40 inh: 92

What do the screens show for `CN1C(=O)c2cc(NC(=O)c3cnccn3)ccc2OC[C@@H]2O[C@@H](CC(=O)NCC3CC3)CC[C@H]21`?
BL2 CD40 inh: inactive

What do the screens show for `COc1ccc(S(=O)(=O)Nc2ccc3c(c2)CC(=O)N([C@@H](C)CO)C[C@H](C)[C@@H](CN(C)C(=O)Nc2c(C)noc2C)O3)cc1`?
BL2 CD40 inh: inactive

How did COc1ccc(NC(=O)c2ccc(OCC3CCCO3)cc2)cc1OC (stereo unspecified) do in these assays?
BL2 CD40 inh: inactive

What do the screens show for `O=C(NC[C@@H]1[C@H](c2ccccc2)[C@H](CO)N1C(=O)C1CCC1)NC1CCCC1`?
BL2 CD40 inh: inactive

Results for N#C[C@@H]1[C@H](c2ccc(-c3cccnc3)cc2)[C@H](CO)N1C(=O)C1CCOCC1 ?
BL2 CD40 inh: inactive

Results for C[C@@H]1CN([C@@H](C)CO)C(=O)c2cc(NS(C)(=O)=O)ccc2O[C@@H]1CN(C)CC1CC1 ?
BL2 CD40 inh: inactive

What do the screens show for `O=C(NCC1CC1)[C@@H]1[C@@H](CO)[C@@H]2Cn3c(ccc(-c4cccnc4)c3=O)[C@H]1N2C(=O)C1CCC1`?
BL2 CD40 inh: inactive

Results for CN(C)C(=O)C[C@@H]1C=C[C@@H](NC(=O)c2ccc(F)cc2)[C@H](CO)O1 ?
BL2 CD40 inh: inactive

Results for C[C@@H]1CN([C@H](C)CO)C(=O)c2ccccc2-c2ccccc2CO[C@@H]1CN(C)C(=O)[C@H](C)c1ccccc1 ?
BL2 CD40 inh: inactive

What do the screens show for `Cc1ccc(CONC(=O)c2ccc([N+](=O)[O-])cc2)cc1`?
BL2 CD40 inh: inactive
